Measured values: the supplement of paper PMC11732987, “Enantioselective OTUD7B fragment discovery through chemoproteomics screening and high-throughput optimisation” (Communications Chemistry, 2025)

Assays:
Assay in all cases: log2 ratio of Biotin-Ahx-Ub-VS probe labelling (compound/DMSO); higher = less target engagement, active = hit call of the paper (q ≤ 0.05, log2 ratio ≤ -1)
Conditions in all cases: treatment time: 3 h
[1] = compound: CCC1N(CCc2sccc12)C(=O)CCl
How it was run: (§1)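 HEK293T lysate (495 µg per sample, in Tris/CHAPS/IGEPAL buffer with protease inhibitors) was exposed in triplicate to compound at 50 or 200 µM, or to DMSO, for 3 h, then to Biotin-Ahx-Ub-VS (0.5 µM final) for 1 h. The labelled DUBs were enriched on NeutrAvidin, digested with LysC and trypsin, and analysed by diaPASEF LC-MS/MS. Average base-two log ratios of compound over DMSO came from median-normalised label-free quantities by unpaired t-test. Only proteins with at least 2 unique peptides were used.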

[2] = compound: CN1c2ccccc2C(CS1(=O)=O)NC(=O)CCl
How it was run: as §1

[3] = compound: Cl.ClCC(=O)N1CCc2ncncc2C1
How it was run: as §1

[4] = compound: Cl.Cn1ncc2C(CCCc12)NC(=O)CCl
How it was run: as §1

[5] = compound: ClCC(=O)NC1CCOc2ccccc12
How it was run: as §1

[6] = compound: ClCC(=O)NC1CCCc2ccccc12
How it was run: (§2)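 In triplicate, 495 µg portions of HEK293T lysate in Tris/CHAPS/IGEPAL buffer with protease inhibitors received compound across a concentration series or vehicle for 3 h, followed by 1 h with 0.5 µM final Biotin-Ahx-Ub-VS. After NeutrAvidin enrichment and LysC/trypsin digestion, the labelled deubiquitinases were measured by diaPASEF LC-MS/MS and quantified label-free in Spectronaut with global-median normalisation. Each value is an average compound-to-vehicle ratio from an unpaired t-test, expressed as log2 and restricted to proteins having two or more unique peptides.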

[7] = compound: ClCC(=O)N[C@@H]1CCCc2ccccc12
How it was run: as §2

[8] = compound: ClCC(=O)N[C@H]1CCCc2ccccc12
How it was run: as §2

[9] = compound: CCC1N(CCc2cc(OC)c(Cl)cc12)C(=O)CCl
How it was run: as §1

[10] = compound: CCCC1N(CCc2cc(OC)c(OC)cc12)C(=O)CCl
How it was run: as §1

[11] = compound: CN(Cc1cccc(Br)c1)C(=O)CCl
How it was run: as §1

[12] = compound: CN(Cc1cccc(OCc2ccccc2C)c1)C(=O)CCl
How it was run: as §1

[13] = compound: CN(Cc1ccccc1)C(=O)CCl
How it was run: as §1

[14] = compound: COc1ccc(CN(C)C(=O)CCl)cc1
How it was run: as §1

[15] = compound: COc1cccc(CN(CCCc2ccccc2)C(=O)CCl)c1
How it was run: as §1

[16] = compound: ClCC(=O)N1CCc2cc(Cl)c(Cl)cc2C1
How it was run: as §1

[17] = compound: ClCC(=O)N1CCc2nc(ncc2C1)-c1ccccc1
How it was run: as §1

[18] = compound: ClCC(=O)N1CCc2nocc2C1
How it was run: as §1

[19] = compound: ClCC(=O)N1CCc2scc(Br)c2C1
How it was run: as §1

[20] = compound: ClCC(=O)NC(C1CCCC1)c1cccs1
How it was run: as §1

Measured: log2 ratio of Biotin-Ahx-Ub-VS probe labelling

USP39 (UniProt Q53GS9)
Sequence of UniProt Q53GS9 (Q53GS9 whole entry): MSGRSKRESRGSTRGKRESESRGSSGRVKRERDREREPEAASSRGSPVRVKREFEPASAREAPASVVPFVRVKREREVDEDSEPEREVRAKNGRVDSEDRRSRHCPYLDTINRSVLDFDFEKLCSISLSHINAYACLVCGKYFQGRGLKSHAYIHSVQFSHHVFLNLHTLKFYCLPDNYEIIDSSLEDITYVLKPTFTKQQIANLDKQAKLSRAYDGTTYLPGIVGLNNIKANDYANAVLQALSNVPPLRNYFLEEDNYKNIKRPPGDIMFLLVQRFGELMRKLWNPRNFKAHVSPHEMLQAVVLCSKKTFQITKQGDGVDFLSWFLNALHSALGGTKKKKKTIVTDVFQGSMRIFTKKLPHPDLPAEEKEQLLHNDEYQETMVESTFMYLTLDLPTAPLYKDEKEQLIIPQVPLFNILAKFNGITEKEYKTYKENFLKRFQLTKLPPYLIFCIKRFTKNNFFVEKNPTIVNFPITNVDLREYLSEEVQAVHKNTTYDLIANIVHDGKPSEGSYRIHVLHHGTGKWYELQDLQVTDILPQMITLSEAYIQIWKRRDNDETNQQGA
inactive: [1]; compound concentration: 50uM 0.0546 | [1]; compound concentration: 200uM -0.102 | [2]; compound concentration: 50uM -0.157 | [2]; compound concentration: 200uM -0.0618 | [3]; compound concentration: 50uM 0.0365 | [3]; compound concentration: 200uM -0.18 | [4]; compound concentration: 50uM 0.0136 | [4]; compound concentration: 200uM -0.0545 | [5]; compound concentration: 50uM 0.225 | [5]; compound concentration: 200uM -0.157 | [6]; compound concentration: 0.78uM -0.0849 | [6]; compound concentration: 1.56uM 0.00415 | [6]; compound concentration: 3.13uM -0.107 | [6]; compound concentration: 6.25uM -0.121 | [6]; compound concentration: 12.5uM -0.133 | [6]; compound concentration: 25uM -0.219 | [6]; compound concentration: 50uM -0.32 | [6]; compound concentration: 100uM -0.0966 | [6]; compound concentration: 200uM -0.188 | [7]; compound concentration: 0.78uM -0.138 | [7]; compound concentration: 1.56uM -0.0134 | [7]; compound concentration: 3.13uM 0.0533 | [7]; compound concentration: 6.25uM -0.0819 | [7]; compound concentration: 12.5uM -0.132 | [7]; compound concentration: 25uM -0.181 | [7]; compound concentration: 50uM -0.277 | [7]; compound concentration: 100uM -0.108 | [7]; compound concentration: 200uM -0.208 | [8]; compound concentration: 0.78uM 0.0296 | [8]; compound concentration: 1.56uM -0.22 | [8]; compound concentration: 3.13uM -0.0221 | [8]; compound concentration: 6.25uM -0.000844 | [8]; compound concentration: 12.5uM -0.0179 | [8]; compound concentration: 25uM -0.167 | [8]; compound concentration: 50uM -0.0419 | [8]; compound concentration: 100uM -0.206 | [8]; compound concentration: 200uM -0.187 | [9]; compound concentration: 50uM 0.209 | [9]; compound concentration: 200uM 0.0808 | [10]; compound concentration: 50uM -0.0814 | [10]; compound concentration: 200uM -0.0567 | [11]; compound concentration: 50uM 0.105 | [11]; compound concentration: 200uM -0.535 | [12]; compound concentration: 50uM -0.137 | [12]; compound concentration: 200uM 0.0162 | [13]; compound concentration: 50uM -0.0746 | [13]; compound concentration: 200uM 0.0651 | [14]; compound concentration: 50uM 0.011 | [14]; compound concentration: 200uM -0.086 | [15]; compound concentration: 50uM 0.17 | [15]; compound concentration: 200uM 0.063 | [16]; compound concentration: 50uM 0.017 | [16]; compound concentration: 200uM -0.298 | [17]; compound concentration: 50uM 0.044 | [17]; compound concentration: 200uM 0.117 | [18]; compound concentration: 50uM -0.102 | [18]; compound concentration: 200uM -0.0827 | [19]; compound concentration: 50uM -0.0611 | [19]; compound concentration: 200uM -0.272 | [20]; compound concentration: 50uM 0.165 | [20]; compound concentration: 200uM 0.014
